The source of these data is PubChem BioAssay (Tox21).

Molecules are shown by their SMILES. Several values for one entry are separate records, joined by “and”; a condition that tells them apart may be missing. Identical values can stand only once. Inconclusive results are not listed. Unmarked numbers belong to inactive results. Activity calls are given as the source filed them. Unless noted, calls follow the shape of the dose curve; as a rule, active = well fitted curve in the direction sought with a large enough effect in the repeat runs; inconclusive = weak or mixed curves; inactive = no such curve, though single readings can be large; an effect the other way counts as inactive or inconclusive.

Experiment [1] in a line: qHTS assay to identify small molecule antagonists of the thyroid receptor (TR) signaling pathway (AID 743065). Also: nearly all actives have a fitted effect of over 55% in size. Also: potency is read from the fitted curve at half-maximal effect. The method in brief: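 Antagonism measured as loss of luciferase signal in GH3 cells stably carrying a TRE-luciferase reporter, co-treated with compound and T3 (1 nM final) for 23.5 h at 37 C. Viability was read in the same well by CellTiter-Fluor.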
Background: qHTS replaces the single test concentration by a dilution series.

Experiment [2] concerns thyroid hormone receptor (rat, GH3 cells). Put plainly: qHTS assay to identify small molecule agonists of the thyroid receptor (TR) signaling pathway (AID 743066; calls by dose curve).
Experiment [3] deals with Estrogen receptor (Homo sapiens) (UniProt P03372). Put plainly: qHTS assay to identify small molecule antagonists of the estrogen receptor alpha (ER-alpha) signaling pathway (AID 743069; active = well fitted curve in the direction sought with a large enough effect in the signal ratio in the repeat runs, not every such curve was filed as active; the % refers to the signal ratio). In outline: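 Compound effects are measured against 17beta-estradiol stimulation in HEK293 cells with a UAS-controlled beta-lactamase reporter for ER-alpha. Exposure lasts 18 hr at 37C; LiveBLAzer B/G FRET substrate follows for 2 hr at room temperature.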

Experiment [4] is described as follows: qHTS assay to identify small molecule antagonists of the estrogen receptor alpha (ER-alpha) signaling pathway - cell viability counter screen (AID 743074; calls by dose curve;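 also: HEK293 cells carrying ER-alpha-UAS-bla reporter stimulated with 17beta-estradiol; nearly all actives have a fitted effect of over 45% in size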; also: potency is read from the fitted curve at half-maximal effect).
Experiment [5] concerns the target Estrogen receptor (Homo sapiens) (UniProt P03372). Description: qHTS assay to identify small molecule agonists of the estrogen receptor alpha (ER-alpha) signaling pathway (AID 743075; calls by dose curve).
For experiment [6] the target is unchanged. Put plainly: qHTS assay to identify small molecule agonists of the estrogen receptor alpha (ER-alpha) signaling pathway using the BG1 cell line (AID 743079). Also: nearly all actives have a fitted effect of over 20% in size. Also: potency is read from the fitted curve at half-maximal effect.
The nature of experiment [7]: qHTS assay to identify small molecule antagonists of the estrogen receptor alpha (ER-alpha) signaling pathway using the BG1 cell line - cell viability counter screen (AID 743081).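 Also: compound given together with 17beta-estradiol as the ER stimulus; series mostly up to about 70 µM; nearly all actives have a fitted effect of over 45% in size.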
Experiment [8] addresses Aromatase (Homo sapiens) (UniProt P11511). Put plainly: qHTS assay to identify aromatase inhibitors (AID 743083). Also: nearly all actives have a fitted effect of over 55% in size. Also: potency is read from the fitted curve at half-maximal effect.
Experiment [9] is described as follows: qHTS assay to identify small molecule antagonists of the thyroid receptor (TR) signaling pathway - cell viability counter screen (AID 743064). Also: nearly all actives have a fitted effect of over 50% in size. Also: potency is read from the fitted curve at half-maximal effect. The method in brief: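 In rat pituitary GH3.TRE-Luc reporter cells co-exposed to compound and 1 nM T3 for 23.5 h, cytotoxicity was assessed with CellTiter-Fluor in the same wells, read by fluorescence.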
Experiment [10] in a line: qHTS assay to identify small molecule antagonists of the estrogen receptor alpha (ER-alpha) signaling pathway using the BG1 cell line (AID 743080; calls by dose curve;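 also: BG1 cells stimulated with 17beta-estradiol alongside compound; series mostly up to about 70 µM; nearly all actives have a fitted effect of over 25% in size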). The method in brief:
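Luciferase inhibition measured with ONE-Glo after 30 min at RT in BG1Luc4E2 cells given test compounds and 17beta-estradiol for 21.5 h at 37 C; CellTiter-Fluor viability read in the same wells beforehand.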

Estrogen receptor (Homo sapiens), sequence (P03372 whole entry, looked up): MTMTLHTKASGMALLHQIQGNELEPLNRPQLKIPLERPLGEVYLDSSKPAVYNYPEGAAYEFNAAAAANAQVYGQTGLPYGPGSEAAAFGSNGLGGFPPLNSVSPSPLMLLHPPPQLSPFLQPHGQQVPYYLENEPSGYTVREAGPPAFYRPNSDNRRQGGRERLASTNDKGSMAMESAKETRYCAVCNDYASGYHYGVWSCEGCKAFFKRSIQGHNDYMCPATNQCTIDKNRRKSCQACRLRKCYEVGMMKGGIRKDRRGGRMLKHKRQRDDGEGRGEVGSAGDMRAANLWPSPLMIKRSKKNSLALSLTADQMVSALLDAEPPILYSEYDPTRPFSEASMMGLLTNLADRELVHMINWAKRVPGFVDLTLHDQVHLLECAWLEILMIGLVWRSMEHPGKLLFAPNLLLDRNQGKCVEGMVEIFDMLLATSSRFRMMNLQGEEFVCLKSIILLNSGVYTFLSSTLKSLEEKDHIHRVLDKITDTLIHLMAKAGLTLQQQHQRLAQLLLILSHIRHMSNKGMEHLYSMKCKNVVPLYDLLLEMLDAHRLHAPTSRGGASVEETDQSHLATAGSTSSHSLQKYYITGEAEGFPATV
Aromatase (Homo sapiens), sequence (P11511 whole entry, looked up): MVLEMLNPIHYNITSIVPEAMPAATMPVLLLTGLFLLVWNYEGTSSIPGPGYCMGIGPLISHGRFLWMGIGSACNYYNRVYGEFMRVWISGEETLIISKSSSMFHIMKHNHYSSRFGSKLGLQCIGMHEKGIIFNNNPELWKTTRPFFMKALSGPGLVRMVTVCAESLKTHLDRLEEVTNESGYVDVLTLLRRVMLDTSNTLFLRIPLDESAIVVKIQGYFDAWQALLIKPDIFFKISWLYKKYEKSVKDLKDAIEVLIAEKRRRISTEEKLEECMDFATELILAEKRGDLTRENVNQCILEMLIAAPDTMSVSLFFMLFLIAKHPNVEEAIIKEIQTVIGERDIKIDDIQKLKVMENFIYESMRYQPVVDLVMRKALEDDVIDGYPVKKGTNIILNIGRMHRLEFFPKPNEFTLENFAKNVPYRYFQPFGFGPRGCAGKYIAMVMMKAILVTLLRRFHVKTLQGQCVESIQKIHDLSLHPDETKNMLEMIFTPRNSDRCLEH

Take `C=CC(=O)NC(C)(C)CC(C)=O`: the Potency result in [1], in experiment [2], in experiment [3], in experiment [4], in experiment [5] and in experiment [6] was “inactive” each time. For the same compound, the Potency entry in experiment [7] and in [8] was “inactive” each time.

As to `C[C@H](N)[C@H](O)c1ccc(O)c(O)c1`, in experiment [9], the Potency is 26.6 µM (active). The Potency entry in experiment [3], in [4], in [5], in experiment [6], in experiment [10] and in experiment [8] was “inactive” in each case.

Take `Cc1ccc2c(C)cccc2c1`: the Potency entry in experiment [1], in [2], in [3], in experiment [4], in experiment [5] and in experiment [6] was “inactive” in each case. For the same compound, the Potency entry in experiment [10], in experiment [7] and in experiment [8] was “inactive” in each case.

Regarding `CC(Cc1ccccc1)NCc1ccccc1Cl` (stereo unspecified), the Potency entry in [1], in experiment [2], in experiment [3], in experiment [4], in experiment [5] and in experiment [7] was “inactive” in each case. Also, the Potency result in experiment [8] was “inactive”. For the same compound, the Potency in experiment [6] was 26.6 µM (active).

Take `O=C(NC(=O)c1cc(F)c(F)cc1Cl)Nc1cc(F)ccc1N1CCC(C(=O)O)CC1`: the Potency entry in [9], in experiment [4], in [5], in experiment [6], in experiment [10] and in experiment [7] was “inactive” in each case. Further, in [8], the Potency result is “inactive”.

In the case of `COCc1cnc(C2=NC(C)(C(C)C)C(=O)N2)c(C(=O)O)c1` (stereo unspecified), the Potency entry in [1], in [2], in experiment [3], in experiment [4], in experiment [5] and in experiment [6] was “inactive” each time. For the same compound, the Potency result in experiment [10], in [7] and in experiment [8] was “inactive” in each case.

As to `O=[N+]([O-])O[C@H]1CO[C@H]2[C@@H]1OC[C@H]2O[N+](=O)[O-]`, the Potency entry in experiment [1], in experiment [2], in experiment [3], in [4], in experiment [5] and in experiment [10] was “inactive” throughout. Further, the Potency entry in [7] and in experiment [8] was “inactive” each time.

In the case of `O=C(N/N=C/c1ccc([N+](=O)[O-])o1)c1cc([N+](=O)[O-])cc([N+](=O)[O-])c1O`, the Potency result in [1], in experiment [2], in experiment [4] and in experiment [8] was “inactive” in each case.

For the compound `CC1(C)CC(=O)CC(C)(C)N1[O]`, the Potency entry in experiment [4], in [7] and in [8] was “inactive” in each case.

Turning to `CC(C)CCCCCCCOC(=O)c1ccccc1C(=O)OCCCCCCCC(C)C`, the Potency result in [1], in experiment [4], in experiment [7] and in [8] was “inactive” throughout.

For the compound `CC(Oc1cccc(Cl)c1)C(=O)O` (stereo unspecified), the Potency result in experiment [1], in experiment [2], in [4], in experiment [7] and in experiment [8] was “inactive” each time.

In the case of `C=CCN1C[C@H](C)N([C@H](c2ccc(C(=O)N(CC)CC)cc2)c2cccc(OC)c2)C[C@H]1C`, the Potency result in [2], in experiment [3], in experiment [4], in experiment [5], in [6] and in [10] was “inactive” in each case. Further, the Potency result in [7] and in experiment [8] was “inactive” each time.

Regarding `CCCCCCCCn1sccc1=O`, the Potency is 4.87 µM (active) and 3.6 µM (active) in [1]; 55.1 µM (active) and 51.3 µM (active) in experiment [4]; 10.9 µM (active) and 32.1 µM (active) in experiment [8]. The Potency result in experiment [10] and in experiment [7] was “inactive” each time.

For the compound `FC(F)OC(F)(F)C(F)Cl` (stereo unspecified), the Potency entry in experiment [1], in experiment [2], in experiment [4], in experiment [7] and in experiment [8] was “inactive” each time.

As to `CCOC(=O)c1cn2nc(OP(=S)(OCC)OCC)cc2nc1C`, the Potency result in [1], in [2], in experiment [4], in [5], in experiment [6] and in experiment [7] was “inactive” throughout. Further, the Potency entry in experiment [8] was “inactive”.

For the compound `CCOc1cccc(C2(N3CCN(c4ccccc4)CC3)CCC(C)CC2)c1` (stereo unspecified), the Potency entry in [1], in experiment [2], in [3], in [5], in experiment [6] and in [7] was “inactive” throughout. Besides, the Potency entry in experiment [8] is “inactive”.

For the compound `CC(=O)OC(c1ccccc1)C(Cl)(Cl)Cl` (stereo unspecified), the Potency result in [1], in experiment [2], in [3], in experiment [4], in [5] and in experiment [7] was “inactive” in each case.

For `CCC1(C2=NCCN2)Cc2ccccc2O1` (stereo unspecified), the Potency entry in experiment [2], in experiment [4], in experiment [5], in experiment [6], in [10] and in experiment [7] was “inactive” each time. For the same compound, the Potency result in experiment [8] is “inactive”.

`Cc1ccccc1`: the Potency result in experiment [1], in experiment [2], in [4], in experiment [7] and in experiment [8] was “inactive” throughout.

For the compound `O=C(Cc1ccccc1)c1ccccc1`, the Potency entry in experiment [1], in [2], in [4], in [5], in experiment [7] and in experiment [8] was “inactive” each time.

Consider `CCC1CCC(=O)O1` (stereo unspecified), for which the Potency entry in experiment [1], in experiment [2], in experiment [4] and in [7] was “inactive” throughout.

On to `CCCN(CCC)C(=O)Cc1c(-c2ccc(Cl)cc2)nc2ccc(Cl)cn12`, for which the Potency entry in experiment [2], in [4], in experiment [5], in experiment [6], in experiment [7] and in experiment [8] was “inactive” in each case.

For the compound `ClCc1ccccc1Cl`, the Potency result in experiment [1], in experiment [2], in [4], in experiment [7] and in experiment [8] was “inactive” throughout.

Regarding `C[N+]1(CCF)[C@@H]2CC[C@H]1CC(OC(=O)C(O)(c1ccccc1)c1ccccc1)C2` (stereo partly specified), the Potency entry in experiment [1], in experiment [2], in experiment [7] and in [8] was “inactive” throughout. The Potency in experiment [6] was 15 µM (active).

Turning to `CC(C)[C@@H](C(=O)O[C@@H](C#N)c1cccc(Oc2ccccc2)c1)c1ccc(Cl)cc1`, the Potency entry in [2], in [7] and in [8] was “inactive” throughout.

As to `C=CC(C)(CCC=C(C)C)OC(=O)c1ccccc1N` (stereo unspecified), the Potency result in experiment [1], in [2], in experiment [4], in [7] and in experiment [8] was “inactive” throughout.

Regarding `C[C@H]1[C@@H]2Cc3ccc(O)cc3[C@@]1(C)CCN2C`, the Potency entry in experiment [2] is “inactive”.

Take `CCOC(=O)C1OC1(C)c1ccccc1` (stereo unspecified): the Potency entry in [1], in [2], in [4], in experiment [7] and in experiment [8] was “inactive” throughout.

As to `N#CC(C#N)=Cc1ccc(O)c(O)c1`, the Potency in experiment [1] is 26.6 µM (active). In addition, the Potency entry in experiment [2], in experiment [3], in experiment [4], in experiment [6], in experiment [10] and in experiment [7] was “inactive” in each case. Moreover, the Potency result in experiment [8] was “inactive”.

As for `CN1C(=O)CN=C(c2ccccc2)c2cc([N+](=O)[O-])ccc21`, the Potency entry in [2], in [3], in experiment [4], in experiment [5], in experiment [7] and in [8] was “inactive” in each case.

As to `C[Si](Cn1cncn1)(c1ccc(F)cc1)c1ccc(F)cc1`, the Potency was 28.2 µM (active) and 54.5 µM (active) in experiment [1]; 316 nM (active) and 545 nM (active) in [8]. The Potency entry in experiment [2], in experiment [4] and in experiment [7] was “inactive” each time.
